Bioassay records from PubChem BioAssay.
Compounds with a hit are over-represented: about 19% of the library has one in this group of screens.
TDP1 cell noCPT – qHTS for Inhibitors of human tyrosyl-DNA phosphodiesterase 1 (TDP1): qHTS in cells in absence of CPT. DT40 Tdp1-/- hTDP1 cells, no CPT, ATP luminescence, 48 h. Potency, µM (titrated, usually from 46.2 µM), without a hit: at the top dose activity change, negative = growth inhibition, usual class: inhibitors. 420,000 compounds, 15% hits; further: potency means the concentration at half of the fitted maximal effect; nearly all actives have a fitted effect of over 55% in size
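Readout: luminescence from CellTiter-Glo after 30 min in the dark at RT. Cells: DT40 Tdp1-/- with stable hTDP1, 400/well. Exposure: compounds alone, ≥48 hr, 37 °C.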
HT1080-NT tox – qHTS for induction of synthetic lethality in tumor cells producing 2HG: qHTS for the HT-1080-NT fibrosarcoma cell line. HT-1080-NT fibrosarcoma viability, CellTiter-Glo ATP luminescence, 48 h. 360,000 compounds, 1.6% hits. Potency, µM (highest dose often 46.1 µM), inactives show top-dose activity, negative = less viability, hits mostly cytotoxic. AID 686970, 2013;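 further: NT is the 2HG producing partner of a matched IDH1 knockdown line; potency means the concentration at half of the fitted maximal effect; 0% = DMSO-treated cells and -100% = media-only wells without cells; nearly all actives have a fitted effect of over 55% in size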
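Fibrosarcoma NT cells, 750 per well in 5% FBS RPMI, were exposed to compound for 48 hours. Viability: CellTiter-Glo luminescence.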
IL1B secr inh – qHTS for Inhibitors of Inflammasome Signaling: IL-1-beta AlphaLISA Primary Screen; 360,000 compounds, 4.7% hits; activity change, % at 57.5 µM; THP-1 LPS/ATP IL-1B secretion, AlphaLISA, 16 h; hits give low values; in the data active means activity change below about -50%; inconclusive means mostly about -30% to -49%
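Secreted IL-1B measured by AlphaLISA bead assay after 16 h compound exposure of THP-1 cells; compounds (final up to 57.5 uM) added 1 h before LPS (250 ng/mL) and ATP (1.25 mM) stimulation; lower signal means less secretion.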
TDP1 cell CPT – qHTS for Inhibitors of human tyrosyl-DNA phosphodiesterase 1 (TDP1): qHTS in cells in presence of CPT | Potency, µM (top dose mostly 46.2 µM), for the others: at the highest dose activity change, negative = growth inhibition, hits mostly inhibitors | chicken DT40 Tdp1-/-;hTDP1 cells + 20 nM CPT, ATP luminescence, 48 h | 420,000 compounds, 12% hits; further: potency means the concentration at half of the fitted maximal effect; nearly all actives have a fitted effect of over 55% in size
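Chicken DT40 Tdp1-/- cells stably complemented with human TDP1 were seeded at 400 cells/well in medium containing 20 nM camptothecin, exposed to pin-transferred compounds, and grown at 37 °C for at least 48 hr. Viability was read as ATP luminescence.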
HT1080 IDH1KD tx – qHTS for induction of synthetic lethality in tumor cells producing 2HG: qHTS for the HT-1080-IDH1KD cell line | HT-1080 IDH1 knockdown viability, ATP luminescence, 48 h | Potency, µM (top dose mostly 46.1 µM), inactives show top-dose activity, negative = toxicity, usual class: cytotoxic | 360,000 compounds, 2% hits | AID 686971, 2013;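 further: potency means the concentration at half of the fitted maximal effect; 0% = DMSO wells and -100% = cell-free medium wells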
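Using the IDH1-knockdown HT-1080 line run in the same batch and compound series as the NT line, viability after 48 h at 37 °C was determined by CellTiter-Glo luminescence and expressed as % activity.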
ELG1 repair inh – qHTS screen for small molecules that inhibit ELG1-dependent DNA repair in human embryonic kidney (HEK293T) cells expressing luciferase-tagged ELG1; HEK293T ELG1-luciferase reporter, luminescence, 16 h; DNA damage induced by 5-fluorouridine; 330,000 compounds, 2.3% hits; Potency, µM (highest dose often 46.1 µM), inactives show top-dose activity change, negative = inhibition, actives largely listed as inhibitors; AID 504467, 2011; further: potency means the concentration at half of the fitted maximal effect; nearly all actives have a fitted effect of over 55% in size
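Step one: seed 2,000 cells per well. Step two: pin-transfer compound or DMSO alongside 5-fluorouridine. Step three: incubate 16 hr, 37 °C, 5% CO2. Step four: add ONE-Glo, wait 30 min, read luminescence.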
The depositor's hits bear a star; ? = inconclusive; nt = no result given; [ ] = another dose, or the depositor's remark. Unless noted, the call rests on the fitted dose curve; in most records, active means well fitted curve in the direction sought with a large enough effect; inconclusive means small, poorly fitted or top-dose-only effect, or another doubt; inactive means no such curve, though single readings can be large; an effect the other way counts as inactive or inconclusive. Unless noted, on the % scale 0 is the no-effect control and ±100 the full control effect.

SMILES	TDP1 cell noCPT	HT1080-NT tox	IL1B secr inh	TDP1 cell CPT	HT1080 IDH1KD tx	ELG1 repair inh
Nc1ccc(C(=O)N2CCCC2)cc1	-4.9%	8.4%	23.8	-0.4%	12.5%	?
CCC(CC)C(=O)N1CCN(c2ccccc2)CC1	-15.1%	20.8%	0.0	15.7%	17.2%	-2.2%
COc1cc(C2c3c(oc4ccccc4c3=O)C(=O)N2c2ccccn2)cc(OC)c1OC (configuration not stated)	-6.7%	nt	nt	3.8%	nt	nt
C(=NNc1nnn(Cc2ccccc2)n1)c1ccccc1	?	9.2µM*	42.3	?	18.4µM*	nt
CCOC(=O)c1[nH]c2ccc(F)cc2c1NC(=O)CN1CCc2cc(OC)c(OC)cc2C1	nt	nt	nt	nt	nt	6.51µM*
CCOC(=O)C1CCCN(C(=O)c2cc(Nc3ccc(OC)cc3)nc3ccccc23)C1 (configuration not stated)	14.6µM*	-0.1%	-0.7	20.6µM*	-8.5%	nt
COc1ccc(-c2nc3scc(CCNC(=O)Cc4ccc(F)cc4)n3n2)cc1	25.9µM*	nt	nt	?	nt	nt
COc1cc(S(=O)(=O)Nc2ccc(Br)cc2)ccc1N	?	-2.9%	-8.2	-24.9%	-1.3%	?
O=C(CN1C2=NCCCN2c2ccccc21)c1ccc(Cl)cc1Cl	14.6µM*	-18.0%	-19.3	20.6µM*	-28.2%	-5.1%
CCn1ncc([N+](=O)[O-])c1C(=O)N1CCc2ccccc2C1	8.7%	13.9%	25.5	19.4%	0.4%	22.7%
COC(=O)c1ccc(-n2c(C)cc(/C=N/Nc3nc(C)cc(=O)[nH]3)c2C)cc1	16.4µM*	-0.3%	13.0	14.6µM*	-12.9%	-19.4%
CCCn1c(SCC(=O)Nc2cccc(S(=O)(=O)N(C)C)c2)nc2ccccc2c1=O	?	?	-27.3	?	?	23.1µM*
O=C(CNc1cccc(S(=O)(=O)N2CCCC2)c1)Nc1ccc(C(F)(F)F)cc1	14.6µM*	-18.0%	?	16.4µM*	-26.0%	-19.7%
Cc1ccc(C(=O)N2CCCC(N3CCN(c4cccc(C(F)(F)F)c4)CC3)C2)s1 (configuration not stated)	6.51µM*	?	-9.5	1.3µM*	-23.7%	?
Cc1ccc(CN(C)CC(=O)Nc2ccc3c(c2)CCC3)cc1	?	-2.1%	-66.4*	-5.5%	-12.8%	12.2%
CC(C)(C)c1ccc(-c2n[nH]c(=S)n2C2CCCC2)cc1	16.4µM*	?	-7.5	?	?	?
Cc1ccc(S(=O)(=O)Nc2c(C)nn(C)c2C)cc1C	13µM*	-2.3%	14.2	20.6µM*	-3.4%	-12.7%
CCOc1ccc(NC(=O)CC2C(=O)N(c3ccccc3)C(=O)N2Cc2cccc(OC)c2)cc1 (configuration not stated)	20.6µM*	nt	nt	10.3µM*	nt	nt
NS(=O)(=O)c1cccc(NC(=O)CSc2nc3ccc(Cl)cc3[nH]2)c1	?	-0.9%	-19.6	10.3%	-1.1%	-27.3%
NC(=O)CCC(NC(=O)c1ccc(Cl)cc1)C(=O)NCCc1ccc2c(c1)OCCO2 (configuration not stated)	-7.2%	-9.8%	1.9	-13.0%	-0.3%	22.4%
Cc1ccc(C)c(CN2C(=O)c3ccccc3S(=O)c3ccc(C(=O)NCCc4ccc(Cl)cc4)cc32)c1 (configuration not stated)	7.31µM*	nt	nt	13µM*	nt	nt
CN(C)c1nc2cc3c(cc2cc1CN(CC1CCCO1)C(=O)/C=C/c1cccs1)OCO3 (configuration not stated)	-6.8%	nt	nt	2.7%	nt	nt
C=C(C)COc1ccc2c(C)c(CCC(=O)NC3CC3)c(=O)oc2c1	?	0.5%	-10.8	18.4µM*	-4.5%	-0.4%
COc1cccc(NC(=O)CCCn2nc(C)c3c(C)n(-c4ccccc4)nc3c2=O)c1	17.1%	-0.9%	-10.2	-25.8%	2.8%	-10.7%
COC(=O)CSc1ncnc2scc(-c3ccccc3)c12	-14.1%	-22.6%	1.6	-28.8%	-6.9%	-3.9%
SMILES	TDP1 cell noCPT	HT1080-NT tox	IL1B secr inh	TDP1 cell CPT	HT1080 IDH1KD tx	ELG1 repair inh
CSCCC1NC(=O)N(C(C)C(=O)Nc2cc(Cl)cc(Cl)c2)C1=O (configuration not stated)	-17.8%	-20.2%	-13.8	0.2%	-1.1%	19.5%
COc1cc2c(cc1OC)C(C)N(C(=O)/C=C/c1cc(OC)c(OC)c(OC)c1)CC2 (configuration not stated)	8.2µM*	-0.6%	-22.2	14.6µM*	-7.3%	18.3µM*
CCCCCn1nc(C(=O)OCc2nnc(-c3ccccc3)o2)c2ccccc2c1=O	0.3%	2.1%	5.8	18.9%	5.2%	11.6%
CCc1ccc(C(=O)NC2=NC(c3cc(OC)ccc3OC)CC(=O)N2)cc1 (configuration not stated)	-25.3%	nt	nt	-2.5%	nt	nt
O=S(=O)(NC1CCCCC1N1CCCCC1)c1ccccc1 (configuration not stated)	9.6%	6.6%	-6.6	2.1%	14.2%	?
COc1ccccc1N1C(N)=NC(N)=NC12CCCCC2	?	-0.6%	33.8	9.9%	0.3%	-7.8%
CC1CN(C(=O)CSc2nnc(-c3ccccc3)o2)CC(C)O1 (configuration not stated)	23.3%	1.6%	3.5	1.3%	3.1%	11.9%
CNC(=O)c1ccc(Nc2nnc(-c3ccc(C(N)=O)cc3)c3ccccc23)cc1	2.9%	0.1%	8.0	2.9%	3.1%	0.9%
COc1ccc(OCCNC(=O)/C=C/c2ccc([N+](=O)[O-])cc2)cc1	?	-2.9%	-6.6	?	9.2%	-8.5%
Cc1ccc(NC(=O)CN2CCCC2c2cccs2)cc1S(=O)(=O)N1CCCCC1 (configuration not stated)	23.1µM*	-7.8%[9.24 µM]	-9.4	18.4µM*	?	?
COc1ccccc1N1CCN(C(=O)c2cccs2)CC1	-4.2%	5.4%	-14.2	-19.7%	-0.8%	14.0%
N#C/C(=N\Nc1ccc([N+](=O)[O-])cc1)C(N)=S	23.1µM*	?	-65.9*	?	13µM*	?
O=C(NC(=S)N(CC1CCC1)CC1CCCO1)c1cccc([N+](=O)[O-])c1 (configuration not stated)	?	1.6%	20.6	?	-9.8%	-8.0%
CC(=O)c1ccc(NC(=O)CN2C(=O)CCc3ccccc32)cc1	-25.1%	nt	nt	-13.9%	nt	nt
